Screens from PubChem BioAssay.
HT1080NT lethal: kills 2HG-producing HT-1080-NT fibrosarcoma cells | HT-1080-NT fibrosarcoma viability, CellTiter-Glo ATP luminescence, 48 h | 360,000 compounds, 1.6% hits | Potency, µM (doses to about 46.1 µM), for inactives: at the highest dose activity, negative = less viability, actives largely listed as cytotoxic | AID 686970;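 further: NT is the 2HG producing partner of a matched IDH1 knockdown line; potency means the concentration at half of the fitted maximal effect; 0% = DMSO-treated cells and -100% = media-only wells without cells; nearly all actives have a fitted effect of over 55% in size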
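Viability of the 2HG-overproducing fibrosarcoma line after 48 hours of compound exposure at 37 degrees C was determined by luminescence with CellTiter-Glo, and concentration-effect curves were then fitted and categorized.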
HT1080 IDH1KD tx: toxicity to HT-1080 IDH1 knockdown cells (counter line). HT-1080 IDH1 knockdown viability, ATP luminescence, 48 h. Potency, µM (top dose mostly 46.1 µM), for the others: at the top dose activity, negative = toxicity, hits mostly cytotoxic. 360,000 compounds, 2% hits. AID 686971;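 further: potency means the concentration at half of the fitted maximal effect; 0% = DMSO wells and -100% = cell-free medium wells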
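CellTiter-Glo luminescence after 48 h compound exposure at 37 degrees C of IDH1-knockdown HT-1080 cells in 5% FBS RPMI. %Activity scaled between DMSO wells and cell-free media wells, with curves fitted and assigned curve classes.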
DT40 TDP1 CPT: growth inhibition of DT40 Tdp1-/-;hTDP1 cells with camptothecin (screen for TDP1 inhibitors); chicken DT40 Tdp1-/-;hTDP1 cells + 20 nM CPT, ATP luminescence, 48 h; Potency, µM (top dose mostly 46.2 µM), for the others: top-dose activity change, negative = growth inhibition, most hits filed as inhibitors; 420,000 compounds, 12% hits; further: potency means the concentration at half of the fitted maximal effect; nearly all actives have a fitted effect of over 55% in size
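Chicken DT40 Tdp1-/- cells stably complemented with human TDP1 were seeded at 400 cells/well in medium containing 20 nM camptothecin, exposed to pin-transferred compounds, and grown at 37 °C for at least 48 hr. Viability was read as ATP luminescence.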
TDP1 cell noCPT: qHTS for Inhibitors of human tyrosyl-DNA phosphodiesterase 1 (TDP1): qHTS in cells in absence of CPT; DT40 Tdp1-/- hTDP1 cells, no CPT, ATP luminescence, 48 h; Potency, µM (highest dose often 46.2 µM), without a hit: at the highest dose activity change, negative = growth inhibition, usual class: inhibitors; 420,000 compounds, 15% hits; further: potency means the concentration at half of the fitted maximal effect; nearly all actives have a fitted effect of over 55% in size
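Chicken DT40 Tdp1-/- cells stably complemented with human TDP1 were seeded at 400 cells/well with DMSO in place of 20 nM camptothecin. After compound pinning, cells grew at least 48 hr at 37 °C; viability read by CellTiter-Glo luminescence.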
ELG1 DNA repair: ELG1-dependent DNA repair inhibition. HEK293T ELG1-luciferase reporter, luminescence, 16 h; DNA damage induced by 5-fluorouridine. Potency, µM (top dose mostly 46.1 µM), without a hit: at the top dose activity change, negative = inhibition, actives largely listed as inhibitors. 330,000 compounds, 2.3% hits; further: potency means the concentration at half of the fitted maximal effect; nearly all actives have a fitted effect of over 55% in size
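Luminescence from the luciferase reporter, measured 30 min after ONE-Glo reagent at room temperature, was the read-out. Beforehand, 2,000 cells per well were exposed for 16 hr at 37 °C to 5-fluorouridine together with compound or vehicle.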
IL-1B inflam inh: inflammasome signaling inhibition, IL-1 beta readout. 360,000 compounds, 4.7% hits. THP-1 LPS/ATP IL-1B secretion, AlphaLISA, 16 h; hits give low values. activity change, % at 57.5 µM; in the data active means activity change below about -50%; inconclusive means mostly about -30% to -49%
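THP-1 cells pretreated 1 hr with compounds (up to 57.5 uM final), then stimulated with LPS (250 ng/mL final) plus ATP (1.25 mM final); secreted IL-1B measured by AlphaLISA after 16 hr, decreased signal indicating inhibition.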
The depositor's hits bear a star; u = inconclusive; x = no result shown; [ ] = another dose, or the depositor's remark. A selection: hits, their analogues and other compounds. The true share with any hit is near 19%. Unless noted, the call rests on the fitted dose curve; in most records, active means well fitted curve in the direction sought with a large enough effect; inconclusive means small, poorly fitted or top-dose-only effect, or another doubt; inactive means no such curve, though single readings can be large; an effect the other way counts as inactive or inconclusive. Unless noted, on the % scale 0 is the no-effect control and ±100 the full control effect.

SMILES	HT1080NT lethal	HT1080 IDH1KD tx	DT40 TDP1 CPT	TDP1 cell noCPT	ELG1 DNA repair	IL-1B inflam inh
CC(n1cc(C[C@H](N)C(=O)O)c2ccccc21)n1cc(C[C@H](N)C(=O)O)c2ccccc21	x	x	22.1%	-0.5%	x	x
Cc1ccccc1NC(=O)CCl	-11.3%	-1.0%	18.4µM*	23.1µM*	-25.8%	-86.3*
CC1(C)CN2C(c3ccc(Cl)cc3)N2C1 (centres undefined)	10.3%	12.1%	0.7%	-16.1%	15.4%	14.9
CCC12CN3CC(CC)(CN(C1)C3c1c(C)[nH]c(=O)[nH]c1=O)C2=O (centres undefined)	x	x	-7.8%	-8.0%	x	x
Cc1c(CCNS(=O)(=O)c2ccccc2)sc2nc(-c3ccc(Cl)cc3)nn12	x	x	7.31µM*	9.2µM*	x	x
O=C(COc1cccc(Cl)c1)N1CCN(CCc2ccncc2)CC1	x	x	-22.7%	-0.9%	x	x
COC(=O)C1=C(c2ccc(OCc3ccccc3)cc2)C[C@@H]2CC[C@H]1N2C(=O)NCc1ccccc1OC	-13.6%	-24.6%	16.4µM*	8.2µM*	x	-4.1
Cn1cnc([N+](=O)[O-])c1Sc1ccc([N+](=O)[O-])cc1	16.4µM*	20.6µM*	3.66µM*	5.17µM*	u	-100.7*
CC(CCC(=O)O)C1CCC2C3C(=O)CC4CC(=O)CC[C@@]4(C)C3CC(=O)[C@]12C (some centres undefined)	x	x	5.9%	-4.4%	x	x
COc1ccc2[nH]c(C)c(CCNCc3cc(OC)c4c(c3)OCO4)c2c1	-26.6%	-24.0%	u	u	u	-8.9
O=C(c1ccc(Cl)cc1)C1CCCN(Cc2cccc3cnccc23)C1 (centres undefined)	-3.1%	-7.4%	20.6µM*	6.51µM*	u	-6.8
C[C@H](CO)N1C[C@H](C)[C@@H](CN(C)C(=O)Oc2ccc3ccccc3c2)OCc2cn(nn2)CCCC1=O	4.0%	8.8%	-1.0%	-0.8%	x	19.7
C=CCn1c(O)c(/C=N/N2CCCCC2)c(=O)[nH]c1=O	13.0%	-0.9%	1.7%	1.9%	12.3%	31.7
COC(=O)C1=C(c2ccc(F)cc2OCc2ccccc2)C[C@@H]2CC[C@H]1N2C(=O)NCc1ccc2c(c1)OCO2	-22.4%	u	u	u	u	u
O=C(Nc1ccc(Oc2ccc(Cl)cc2)c(Cl)c1)c1cc(I)cc(I)c1O	u	u	u	u	6.0%	12.5
c1ccc(-c2nn(-c3ccccc3)[n+](-c3ccccc3)n2)cc1	-16.1%	u	0.581µM*	0.411µM*	x	14.7
O=C(CN1CCOCC1)c1ccc2ccccc2c1	x	x	-0.7%	-10.6%	x	x
CSCCC(c1nnnn1C(C)(C)C)N1CCC2(CC1)C(=O)NCN2c1ccccc1 (centres undefined)	-21.8%	1.7%	u	u	x	-9.6
CCCc1nc(SCC(=O)N2CCc3ccccc3C2)c2ccccc2n1	u	u	u	u	-22.5%	-71.8*
CCOC(=O)[C@]12Cc3cc(Cl)ccc3[C@H]1N(C)C(=O)c1ccccc12	3.3%	1.5%	u	u	x	-62.4*
COC(=O)C1=C(c2ccc(F)cc2OCc2ccccc2)C[C@@H]2CC[C@H]1N2C(=O)NCCCOC(C)C	-2.1%	-3.0%	u	u	-14.2%	0.0
COC(=O)C1=C(c2cccc(C#N)c2)C[C@@H]2CC[C@H]1N2C(=O)N1CCCC1	0.6%	3.4%	u	18.4µM*	29.9%	35.1
c1ccc(C2(NC3=NCCO3)CCCCC2)cc1	-5.8%	-10.9%	u	9.2µM*	x	u
COc1ccc(/C=C/c2cc(O)cc(O)c2)cc1	x	x	2.59µM*	4.61µM*	x	x
O=C1NC(=O)C(=Cc2csc3ccccc23)C(=O)N1	0.5%	0.0%	16.4µM*	18.4µM*	20.2%	-21.5
SMILES	HT1080NT lethal	HT1080 IDH1KD tx	DT40 TDP1 CPT	TDP1 cell noCPT	ELG1 DNA repair	IL-1B inflam inh
CCCCN1C(=O)/C(=C\c2ccco2)C(=O)N(CCc2ccccc2)C1=O	2.0%	7.4%	u	-20.0%	8.1%	-22.7
O=C(c1cc(Cl)cc(Cl)c1)N1Cc2ccccc2-n2nncc2C1	-7.1%	2.6%	u	u	x	21.3
COC(=O)C1=C(c2cccc(OCc3ccccc3)c2)C[C@@H]2CC[C@H]1N2C(=O)NC1CCN(Cc2ccccc2)CC1	23.1µM*	u	6.51µM*	6.51µM*	-7.1%	-63.4*
CC(C)c1ccc2oc(-c3ccc(NC(=O)c4cc5ccccc5o4)cc3)nc2c1	x	x	-18.1%	u	x	x
Cn1cc(C=C2C(=O)NC(=O)NC2=O)c2ccccc21	2.6%	u	6.0%	-1.6%	1.9%	11.0
COc1ccccc1N1CCN(S(=O)(=O)c2ccc3c(c2)oc(=O)n3C)CC1	2.9%	2.1%	-2.8%	u	4.5%	-11.9
Cn1ncnc2c(=O)n(C)c(=O)nc1-2	0.517µM*	1.03µM*	0.206µM*	0.291µM*	6.51µM*	-108.4*
O=C(/C=C/c1ccc(F)cc1)NNC(=O)CCN1CCN(Cc2ccccc2)CC1	0.5%	-22.0%	-24.5%	u	5.8%	-20.3
COc1ccc(CC(N)c2csc(NC(=O)Nc3ccccc3Oc3ccccc3)n2)cc1 (centres undefined)	14.6µM*	u	u	16.4µM*	x	u
NC(=NCCCC(N)C(=O)O)N[N+](=O)[O-] (centres undefined)	x	x	-18.9%	-3.9%	x	x
O=C(OC1Cc2c(O)cc(O)cc2OC1c1cc(O)c(O)c(O)c1)c1cc(O)c(O)c(O)c1 (centres undefined)	x	x	-11.4%	u	x	x
O=C(Nc1ccc2oc(-c3cccnc3)nc2c1)c1ccc(-c2cccc(Cl)c2)o1	x	x	-78.0%	7.31µM*	x	x
Cc1ccc2c(c1)CCCN2N=O	-0.7%	-5.7%	u	-7.0%	-1.1%	-2.5
CCN(CC(=O)Nc1ccc(C#N)c(Cl)c1)CC(=O)NC1CCS(=O)(=O)C1 (centres undefined)	-0.3%	-4.7%	u	-25.0%	7.0%	4.5
CC(C)(C)n1cc(C(=O)c2ccccc2)cc1-c1ccccc1	19.1%	6.9%	25.9µM*	u	-5.4%	18.3
CC(C)c1ccc(NC(=O)Cn2c(=O)oc3cc(S(=O)(=O)N4CCCC4)ccc32)cc1	x	x	9.2µM*	u	x	x
